Consider six sequences from PMC11574364.

What all share (test): protein domain microarray probed with biotinylated miRNA; Domain array: 20 mM Tris-HCl pH 7.4, 200 mM KCl, 0.2 mM EDTA, 0.05% NP40, 2 ug/ul heparin, overnight 4 C. ORF array: PBS pH 7.0 with RNase inhibitor, 100 ng RNA; high values mean tight binding
Holding throughout (settings): ssRNA

The target of experiment [1] is T1, hnRNP-M(3) (Homo sapiens, UniProt P52272).
T1 sequence: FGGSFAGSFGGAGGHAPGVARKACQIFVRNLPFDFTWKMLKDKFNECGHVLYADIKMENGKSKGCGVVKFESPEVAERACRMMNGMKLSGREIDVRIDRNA

The target in experiment [2] is T2, NONO (Homo sapiens, UniProt Q15233).
T2 sequence: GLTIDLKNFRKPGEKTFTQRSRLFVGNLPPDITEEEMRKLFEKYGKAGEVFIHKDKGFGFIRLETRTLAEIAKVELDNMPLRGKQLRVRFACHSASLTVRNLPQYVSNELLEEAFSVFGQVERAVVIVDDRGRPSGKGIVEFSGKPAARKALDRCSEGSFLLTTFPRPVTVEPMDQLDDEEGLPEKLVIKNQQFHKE

Experiment [3] concerns the target ELAVL3 (Homo sapiens, UniProt Q14576).
Experiment [4] has as its target EIF4B (Homo sapiens, UniProt P23588).
Experiment [5] addresses T3, HTF9C (Homo sapiens, UniProt Q8IZ69).
T3 sequence: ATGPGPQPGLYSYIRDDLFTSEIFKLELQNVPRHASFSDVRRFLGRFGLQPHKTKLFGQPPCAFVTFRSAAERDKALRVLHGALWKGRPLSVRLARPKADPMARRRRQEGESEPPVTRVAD

The target of experiment [6] is T4, NSAP1 (Homo sapiens, UniProt O60506).
T4 sequence: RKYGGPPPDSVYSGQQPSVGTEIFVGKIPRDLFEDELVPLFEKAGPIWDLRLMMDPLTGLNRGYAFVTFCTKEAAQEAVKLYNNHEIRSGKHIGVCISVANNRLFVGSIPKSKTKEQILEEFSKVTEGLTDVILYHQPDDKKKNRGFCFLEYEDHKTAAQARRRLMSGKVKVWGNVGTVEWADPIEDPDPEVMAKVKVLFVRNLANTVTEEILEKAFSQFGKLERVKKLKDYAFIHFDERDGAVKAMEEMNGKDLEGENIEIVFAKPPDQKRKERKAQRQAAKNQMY

Experiment [7] addresses T5, DAZ2/3 (Homo sapiens, UniProt Q9NR90).
T5 sequence: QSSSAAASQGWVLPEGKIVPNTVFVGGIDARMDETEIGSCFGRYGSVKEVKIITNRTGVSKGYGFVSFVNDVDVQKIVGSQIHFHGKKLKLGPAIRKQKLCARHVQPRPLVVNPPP

Experiment [8] deals with hnRNP-D0 (Homo sapiens, UniProt Q14103).
hnRNP-D0, sequence (Q14103 80-280): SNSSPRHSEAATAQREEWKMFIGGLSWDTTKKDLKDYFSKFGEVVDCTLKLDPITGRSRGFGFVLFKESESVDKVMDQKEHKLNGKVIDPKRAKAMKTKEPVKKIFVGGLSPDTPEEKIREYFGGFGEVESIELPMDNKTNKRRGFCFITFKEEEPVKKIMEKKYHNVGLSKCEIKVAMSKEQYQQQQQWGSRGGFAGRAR
In experiment [9] the target is PABPC1L (Homo sapiens, UniProt Q4VXU2).
PABPC1L, sequence (Q4VXU2 1-390): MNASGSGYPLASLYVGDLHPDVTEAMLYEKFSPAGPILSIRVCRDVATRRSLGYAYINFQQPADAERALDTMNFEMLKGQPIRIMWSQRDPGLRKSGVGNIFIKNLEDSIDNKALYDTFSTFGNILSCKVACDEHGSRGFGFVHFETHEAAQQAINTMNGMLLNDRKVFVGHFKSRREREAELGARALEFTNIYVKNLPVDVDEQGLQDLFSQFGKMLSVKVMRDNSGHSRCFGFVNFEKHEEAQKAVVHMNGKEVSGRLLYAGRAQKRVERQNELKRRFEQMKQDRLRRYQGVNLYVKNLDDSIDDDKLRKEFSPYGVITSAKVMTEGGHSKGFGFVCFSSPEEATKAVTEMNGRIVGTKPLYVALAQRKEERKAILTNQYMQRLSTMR
Experiment [10] has as its target NCL (Homo sapiens, UniProt P19338).
In experiment [11] the target is T6, PABPN1 (Homo sapiens, UniProt Q86U42).
T6 sequence: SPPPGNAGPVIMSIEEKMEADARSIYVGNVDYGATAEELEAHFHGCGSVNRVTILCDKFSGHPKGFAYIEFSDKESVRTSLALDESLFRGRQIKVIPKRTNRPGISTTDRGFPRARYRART

Experiment [12] deals with T7, CNOT4 (Homo sapiens, UniProt O95628).
T7 sequence: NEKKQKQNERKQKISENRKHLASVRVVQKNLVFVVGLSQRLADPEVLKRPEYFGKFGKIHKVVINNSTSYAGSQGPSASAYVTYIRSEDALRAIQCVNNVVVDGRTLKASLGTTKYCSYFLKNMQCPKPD

Experiment [13] has as its target T8, CSTF2 (Homo sapiens, UniProt P33240).
T8 sequence: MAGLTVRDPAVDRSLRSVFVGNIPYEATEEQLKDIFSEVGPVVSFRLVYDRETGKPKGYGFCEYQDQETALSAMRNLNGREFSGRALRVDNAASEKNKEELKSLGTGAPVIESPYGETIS

In experiment [14] the target is T9, DRBP1(3-4) (Homo sapiens, UniProt Q8IUH3).
T9 sequence: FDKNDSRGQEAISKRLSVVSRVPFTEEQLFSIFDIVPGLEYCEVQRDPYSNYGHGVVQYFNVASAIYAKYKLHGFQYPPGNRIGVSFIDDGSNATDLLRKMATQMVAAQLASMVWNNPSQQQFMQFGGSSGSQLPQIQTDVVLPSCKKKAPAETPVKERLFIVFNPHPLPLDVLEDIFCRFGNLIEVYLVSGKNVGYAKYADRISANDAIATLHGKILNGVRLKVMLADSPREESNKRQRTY

Experiment [15] deals with hnRNP-A/B (Homo sapiens, UniProt Q99729).
hnRNP-A/B, sequence (Q99729 50-250): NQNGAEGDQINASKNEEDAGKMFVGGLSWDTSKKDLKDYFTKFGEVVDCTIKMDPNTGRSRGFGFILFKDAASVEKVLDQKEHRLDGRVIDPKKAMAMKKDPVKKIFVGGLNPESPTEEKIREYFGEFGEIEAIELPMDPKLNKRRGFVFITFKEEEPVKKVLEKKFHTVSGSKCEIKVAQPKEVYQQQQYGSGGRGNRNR
Experiment [16] deals with T10, CPSF7 (Homo sapiens, UniProt Q8N684).
T10 sequence: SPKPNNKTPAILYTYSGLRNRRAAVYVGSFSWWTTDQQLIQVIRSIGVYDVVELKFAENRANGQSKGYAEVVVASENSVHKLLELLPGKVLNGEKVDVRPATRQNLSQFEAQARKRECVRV

Experiment [17] concerns the target HNRNPA1L2 (Homo sapiens, UniProt Q32P51).
The target of experiment [18] is HNRNPCL3/4 (Homo sapiens, UniProt O60812).
HNRNPCL3/4, sequence (O60812 1-110): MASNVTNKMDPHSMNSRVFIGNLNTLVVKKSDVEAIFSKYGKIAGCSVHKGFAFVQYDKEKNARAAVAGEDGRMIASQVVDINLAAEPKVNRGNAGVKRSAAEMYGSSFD
The target in experiment [19] is CPSF6 (Homo sapiens, UniProt Q16630).
CPSF6, sequence (Q16630 60-180): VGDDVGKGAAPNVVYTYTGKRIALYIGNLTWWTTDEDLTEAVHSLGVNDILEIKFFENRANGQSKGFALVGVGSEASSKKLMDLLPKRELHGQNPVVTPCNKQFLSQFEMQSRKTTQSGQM
The target in experiment [20] is hnRNP-CL1 (Homo sapiens, UniProt O60812).
hnRNP-CL1, sequence (O60812 1-110): as the sequence (O60812 1-110) above

NCL, sequence (P19338 288-670): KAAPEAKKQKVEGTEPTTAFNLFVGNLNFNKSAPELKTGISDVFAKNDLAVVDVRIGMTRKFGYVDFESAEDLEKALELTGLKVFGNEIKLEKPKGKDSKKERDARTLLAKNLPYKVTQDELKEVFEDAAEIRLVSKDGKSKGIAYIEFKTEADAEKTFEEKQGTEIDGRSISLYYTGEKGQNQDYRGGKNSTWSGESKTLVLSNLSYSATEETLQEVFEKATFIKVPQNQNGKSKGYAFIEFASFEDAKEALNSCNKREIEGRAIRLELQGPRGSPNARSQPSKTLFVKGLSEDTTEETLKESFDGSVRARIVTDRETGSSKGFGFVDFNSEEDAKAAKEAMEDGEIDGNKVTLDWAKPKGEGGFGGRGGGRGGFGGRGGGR
HNRNPA1L2, sequence (Q32P51 1-205): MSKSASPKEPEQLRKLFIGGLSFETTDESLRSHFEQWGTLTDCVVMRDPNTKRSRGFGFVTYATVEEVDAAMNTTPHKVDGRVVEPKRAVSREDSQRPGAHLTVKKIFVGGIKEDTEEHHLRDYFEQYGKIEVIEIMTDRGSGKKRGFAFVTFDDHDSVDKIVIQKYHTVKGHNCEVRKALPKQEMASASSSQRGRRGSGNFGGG
EIF4B, sequence (P23588 75-190): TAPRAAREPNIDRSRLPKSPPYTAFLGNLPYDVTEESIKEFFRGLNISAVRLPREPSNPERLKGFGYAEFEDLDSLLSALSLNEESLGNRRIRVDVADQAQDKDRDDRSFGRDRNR
ELAVL3, sequence (Q14576 20-367): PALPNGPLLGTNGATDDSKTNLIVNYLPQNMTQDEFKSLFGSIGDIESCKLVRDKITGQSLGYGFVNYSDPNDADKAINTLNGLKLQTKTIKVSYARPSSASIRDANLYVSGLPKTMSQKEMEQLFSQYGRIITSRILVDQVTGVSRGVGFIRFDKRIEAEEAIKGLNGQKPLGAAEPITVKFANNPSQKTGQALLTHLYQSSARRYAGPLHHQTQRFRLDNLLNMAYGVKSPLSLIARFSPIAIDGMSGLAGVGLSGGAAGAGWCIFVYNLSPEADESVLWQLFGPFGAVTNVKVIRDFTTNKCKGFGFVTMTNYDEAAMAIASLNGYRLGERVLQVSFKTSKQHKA

For the sequence AGAGGUAGUAGGUUGCAUAGUU, the binding signal in experiment [1] worked out at 68.4 ± 19.5 fluorescence intensity; in [2], 26.1 ± 4.07 fluorescence intensity; in experiment [3], 1430 ± 30.2 fluorescence intensity; in experiment [4], 3250 ± 198 fluorescence intensity; in experiment [5] it was 78 ± 2.68 fluorescence intensity; in experiment [6], 1900 ± 59.9 fluorescence intensity. For the same sequence, the binding signal in experiment [7] is 260 ± 18.7 fluorescence intensity; in experiment [8] it was 1690 ± 40.2 fluorescence intensity; in experiment [9], 1740 ± 116 fluorescence intensity; in experiment [10], 3640 ± 50 fluorescence intensity; in experiment [11], 3510 ± 43.1 fluorescence intensity; in experiment [12], 230 ± 7.35 fluorescence intensity. For the same sequence, the binding signal in experiment [13] came to 1640 ± 152 fluorescence intensity; in [14], 63.1 ± 5.42 fluorescence intensity; in experiment [15] it was 1830 ± 93.1 fluorescence intensity; in experiment [16] it was 48.3 ± 8.88 fluorescence intensity; in [17], 630 ± 43.3 fluorescence intensity.
Turning to UGAGGUAGUAGGUUGUAUGGUU, the binding signal was 78.7 ± 6.91 fluorescence intensity in [1]; 41.2 ± 0.665 fluorescence intensity in experiment [2]; 34.6 ± 6.43 fluorescence intensity in [18]; 1020 ± 53.3 fluorescence intensity in experiment [3]; 26.1 ± 6.17 fluorescence intensity in experiment [19]; 43.3 ± 2.77 fluorescence intensity in [20]. The binding signal turned out to be 2140 ± 29.2 fluorescence intensity in [4]; 104.2 ± 0.884 fluorescence intensity in experiment [5]; 1830 ± 24.4 fluorescence intensity in [6]; 151 ± 11.5 fluorescence intensity in experiment [7]; 1386 ± 9.72 fluorescence intensity in [8]; 1355 ± 13.5 fluorescence intensity in [9]. Also, the binding signal in [10] is 2733 ± 6.99 fluorescence intensity; in experiment [11] it was 2730 ± 37.5 fluorescence intensity; in [12] it was 263.8 ± 1.66 fluorescence intensity; in [13], 877 ± 50.3 fluorescence intensity; in [14], 95.6 ± 13.4 fluorescence intensity; in experiment [15], 1148 ± 9.7 fluorescence intensity. Moreover, the figures for the binding signal in experiment [16] and in experiment [17] were 58.9 ± 3.79 fluorescence intensity and 644 ± 46.8 fluorescence intensity, respectively.
As to UAGCUUAUCAGACUGAUGUUGA, the binding signal stood at 20.6 ± 3.13 fluorescence intensity in experiment [1]; 22.52 ± 0.0849 fluorescence intensity in experiment [18]; 508 ± 14.6 fluorescence intensity in experiment [3]; 36.4 ± 14.3 fluorescence intensity in experiment [19]; 24.6 ± 5.08 fluorescence intensity in [4]; 42.1 ± 2.96 fluorescence intensity in [6]. In addition, the binding signal in experiment [7] stood at 153 ± 9.91 fluorescence intensity; in [8], 106 ± 5.55 fluorescence intensity; in experiment [9], 126 ± 31.5 fluorescence intensity; in experiment [10] it was 1820 ± 62.5 fluorescence intensity; in experiment [11] it was 329 ± 38.4 fluorescence intensity; in [12], 35.05 ± 0.099 fluorescence intensity. Moreover, the binding signal was 142 ± 42.3 fluorescence intensity in experiment [13] and 108 ± 7.62 fluorescence intensity in experiment [15].
With UGAGGUAGUAGGUUGUGUGGUU, the binding signal in experiment [1] was determined as 112 ± 17.8 fluorescence intensity; in experiment [2], 62.6 ± 1.97 fluorescence intensity; in experiment [18] it was 36.4 ± 6.48 fluorescence intensity; in experiment [3] it was 1280 ± 96.1 fluorescence intensity; in experiment [19] it was 32.1 ± 8.4 fluorescence intensity; in [20], 77.6 ± 17.1 fluorescence intensity. Moreover, the binding signal in experiment [4] came out at 2502 ± 2.61 fluorescence intensity; in experiment [5], 182 ± 12.4 fluorescence intensity; in [6], 1770 ± 45.4 fluorescence intensity; in [7], 288 ± 6.91 fluorescence intensity; in experiment [8] it was 1275 ± 12.6 fluorescence intensity; in experiment [9], 1150 ± 102 fluorescence intensity. The binding signal in experiment [10] came to 2320 ± 38.6 fluorescence intensity; in experiment [11], 2208 ± 3.21 fluorescence intensity; in experiment [12], 448 ± 8.85 fluorescence intensity; in [13], 1760 ± 71.7 fluorescence intensity; in [14], 117 ± 36.4 fluorescence intensity; in experiment [15], 1294 ± 7.55 fluorescence intensity. Moreover, the binding signal in experiment [16] was 106 ± 4.55 fluorescence intensity; in [17] it was 551 ± 58 fluorescence intensity.
For UGAGGUAGUAGGUUGUAUAGUU, the binding signal was 22.8 ± 3.08 fluorescence intensity in experiment [1]; 20.7 ± 2.69 fluorescence intensity in [2]; 22.3 ± 2.99 fluorescence intensity in [18]; 476 ± 12.5 fluorescence intensity in experiment [3]; 23 ± 8.56 fluorescence intensity in experiment [19]; 31.8 ± 10.7 fluorescence intensity in experiment [20]. Besides, the binding signal came to 883 ± 50 fluorescence intensity in experiment [4]; 755 ± 86.6 fluorescence intensity in experiment [6]; 37.8 ± 6.41 fluorescence intensity in experiment [7]; 580 ± 40.2 fluorescence intensity in experiment [8]; 626 ± 62.6 fluorescence intensity in [9]; 1458 ± 3.11 fluorescence intensity in experiment [10]. The binding signal was 2100 ± 89.2 fluorescence intensity in [11]; 73.77 ± 0.226 fluorescence intensity in experiment [12]; 546 ± 37.1 fluorescence intensity in experiment [13]; 453 ± 6.64 fluorescence intensity in [15]; 21.4 ± 4.04 fluorescence intensity in experiment [16]; 226 ± 23.1 fluorescence intensity in experiment [17].
Take CAGUGCAAUGAUGAAAGGGCAU: the binding signal in [1] was found to be 37.9 ± 1.35 fluorescence intensity; in experiment [18], 29.9 ± 0.976 fluorescence intensity; in [3], 868 ± 33.5 fluorescence intensity; in experiment [19], 39.2 ± 6.51 fluorescence intensity; in [20], 23 ± 5.29 fluorescence intensity; in experiment [4], 1810 ± 123 fluorescence intensity. Also, the binding signal was 52.8 ± 3.39 fluorescence intensity in experiment [5]; 398 ± 6.14 fluorescence intensity in experiment [6]; 70.6 ± 0.849 fluorescence intensity in [7]; 338 ± 13.6 fluorescence intensity in [8]; 990.7 ± 2.47 fluorescence intensity in experiment [9]; 2833 ± 25.8 fluorescence intensity in experiment [10]. Besides, the binding signal was 2170 ± 30.4 fluorescence intensity in experiment [11]; 235.49 ± 0.198 fluorescence intensity in experiment [12]; 484 ± 5.24 fluorescence intensity in experiment [13]; 77 ± 15.6 fluorescence intensity in experiment [14]; 1111 ± 3.46 fluorescence intensity in experiment [15]; 47.8 ± 6.69 fluorescence intensity in experiment [16]. The same sequence displayed a binding signal in [17] of 236 ± 20 fluorescence intensity.
